From PubChem BioAssay
A selection: hits, their analogues and other compounds. The true share with any hit is near 2.4%.
M1 PAM parental: counter-screen for M1 PAMs: effect in parental CHO-K1 cells | AID 602247 | ATP EC20, Fluo-8 calcium fluorescence; 0% at ATP EC20, 100% at ATP max | actives 0.02% (n = 360,000) | activation, % at 3 µM;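 active = activation above the run cutoff, the mean activation of all test compounds plus 3 SD, cut at about 40% in these data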;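 note: peak over basal fluorescence ratio in a 140 s read after ATP addition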
M1 ag parental: M1 agonist counterscreen hit in parental CHO-K1 cells; activation, % at 3 µM; Fluo-8 calcium fluorescence; scaled to maximal ATP response, vehicle zero; actives 0.48% (n = 360,000); in the data active = activation above about 15%;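 note: untransfected CHO-K1 host cells lacking M1 receptor as counterscreen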
CHO-K1 Ca antag: nonselective inhibitor or artifact in parental CHO-K1 cells; ATP-induced calcium, Fluo-8 fluorescence; inhibition, % at 3 µM; actives 0.6% (n = 360,000);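 active = inhibition above a per-plate cutoff, the plate's mean sample inhibition plus 3 SD, cut at about 24% in these data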
M1 ag: agonists of human M1 muscarinic receptor | AID 588814 | P11229 | CHO-K1 hM1, Fluo-8 calcium fluorescence, agonist mode; 0% DMSO, 100% acetylcholine EC100 | activation, % at 3 µM | actives 0.33% (n = 360,000);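 active = activation above the run's mean compound activation plus 3 SD, cut at about 16% in these data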;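 note: peak over basal fluorescence ratio within a 140 s kinetic read after compound addition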
Target sequence (P11229 whole entry, looked up): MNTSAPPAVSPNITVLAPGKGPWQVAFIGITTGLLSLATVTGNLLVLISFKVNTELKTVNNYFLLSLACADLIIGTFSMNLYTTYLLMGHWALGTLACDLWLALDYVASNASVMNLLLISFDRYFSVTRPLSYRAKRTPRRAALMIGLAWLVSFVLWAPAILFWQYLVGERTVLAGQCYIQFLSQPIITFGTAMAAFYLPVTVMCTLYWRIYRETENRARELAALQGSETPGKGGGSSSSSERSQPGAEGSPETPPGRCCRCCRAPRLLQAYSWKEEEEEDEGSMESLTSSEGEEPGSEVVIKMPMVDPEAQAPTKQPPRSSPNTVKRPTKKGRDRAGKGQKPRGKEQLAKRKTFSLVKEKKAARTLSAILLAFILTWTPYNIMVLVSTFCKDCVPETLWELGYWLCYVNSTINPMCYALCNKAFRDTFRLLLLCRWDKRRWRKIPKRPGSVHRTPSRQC
CHRM1 PAM: positive allosteric modulators of human M1 muscarinic receptor. P11229. CHO-K1 hM1, Fluo-8 calcium fluorescence, ACh EC20; 0% = ACh EC20, 100% = maximal ACh. activation, % at 3 µM. actives 0.088% (n = 360,000). AID 588819; in the data active = activation above about 19%, passing the limit was not always enough
CHRM1 antagonist: human CHRM1 antagonism | P11229 | CHO-K1 hM1, Fluo-8 calcium fluorescence, ACh EC80 antagonist | inhibition, % at 3 µM | actives 1.3% (n = 360,000) | AID 588852;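 active = percent inhibition above its own plate's cutoff, namely the mean of that plate's compound wells plus 3 SD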;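 note: peak over basal fluorescence ratio during 140 s after agonist addition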
Of the large screens only hits and unclear results are named; the others gave an inactive call.

COCc1cc(C)nc(SCC[N+](C)(C)CC(=O)c2ccc(Br)cc2)c1C#N	CHRM1 antagonist 70.4
CN(C)C(=O)COn1c(SCC(=O)N(C)C)nc2ccccc2c1=O	none
COc1ccc(-c2csc(Nc3ccc(S(=O)(=O)Nc4cc(C)on4)cc3)n2)cc1C	CHRM1 antagonist 46
C[N+]1(CCCCCCC(=O)/C=N/O)CCCCCC1	none
CNc1oc(/C=C/c2cccc(OC)c2)nc1C#N	none
Cc1cc(NC(=O)CN2C(=O)NC(C)(c3ccc(OC(F)F)cc3)C2=O)no1 (configuration not stated)	M1 ag 17
Cc1ccc2c(c1)[C@H]1[C@H](CO2)[C@H](c2ccccc2)[C@]2(C)C(=O)Nc3ccc(F)cc3C(=O)N12	CHRM1 antagonist 66
CCOC(=O)N1CCN(C(=S)Nc2ccccc2C(C)C)CC1	none
CC1(C)CC(=O)C(CC2=C(N)CC(C)(C)CC2=O)=C(N)C1	none
Nc1c(C(=O)O)cnc2c(-c3ccc(Cl)cc3)cnn12	none
O=C(CCN1C(=O)/C(=C/c2ccccc2F)SC1=S)NCCCN1CCOCC1	M1 ag parental 19
CCCN(CC(=O)Nc1ccc(Cl)cc1Cl)C(=O)/C=C/c1ccco1	none
CCCCCCCCS(=O)C1CCS(=O)(=O)C1 (configuration not stated)	none
COC(=O)c1ccc(CN2CCCC(C(=O)Nc3cccc(-n4cccn4)c3)C2)cc1 (configuration not stated)	M1 ag 37.6, CHRM1 antagonist 41.2
CN(Cc1ccccc1)S(=O)(=O)c1ccc(NS(=O)(=O)Cc2ccccc2)cc1	CHRM1 antagonist 30
Cc1cc(OCC(=O)Nc2ccc(N3CCN(C(=O)c4ccco4)CC3)cc2)cc(C)c1Cl	none
NS(=O)(=O)c1ccc(-n2cccc2C=O)cc1	M1 ag parental 18
O=C1NC[C@@H](CCCCN2C[C@H](Cc3ccc(O)cc3)N(CC3CCCCC3)C(=O)C2=O)N(CCC2CCCCC2)C1=O	M1 ag parental 63 (no result: M1 ag, CHRM1 PAM, CHRM1 antagonist)
O=C(NCCN1C(=O)S/C(=C\c2ccccc2)C1=O)c1cc(S(=O)(=O)N2CCOCC2)c(Cl)cc1Cl	M1 ag parental 15, CHRM1 antagonist 43
CCNc1nc2c(c(=O)n(C)c(=O)n2C)n1Cc1ccc(Cl)cc1	CHRM1 antagonist 29
Cc1ccccc1NC(=O)c1ccc(C)c(S(=O)(=O)NCc2cccnc2)c1	M1 ag 21.6
CCOC(=O)c1sc(NC(=O)Nc2ccccc2)cc1C	M1 ag parental 17, CHO-K1 Ca antag 29
CN(C(=O)c1cccc(NC(=O)Cc2cccc(NC(=O)C3CCN(C(=O)C4CCC4)CC3)c2)c1)C1CC1	none
C[N+](C)(C)CCCCCCC(=O)/C=N/O	M1 ag 36
COc1cc(NC(=O)C/C(C)=N/NC(=O)C(=O)NC2CCCCC2)c(OC)cc1Cl	none
CC(CCc1ccc(O)cc1)NCc1ccc(Br)cc1 (configuration not stated)	CHRM1 antagonist 32
Cc1c(C(=O)NCCCN2CCCC2=O)oc2c(Cl)cccc12	none
COc1ccccc1CNc1nc(NCc2ccccc2SC)c2sccc2n1	CHRM1 antagonist 37.5
CC(C1CC1)N(Cc1ccccc1)C(=S)Nc1ccccc1Cl (configuration not stated)	M1 ag parental 18
O=[N+]([O-])c1ccc(Nc2ccccc2)c2nonc12	none
Cc1ccccc1NS(=O)(=O)c1ccc(C(=O)N2CCN(c3ccccn3)CC2)cc1	none
CC1(C)N=C(N)N=C(N)N1c1ccc(CCCCc2ccccc2)cc1	CHRM1 antagonist 57
CCCCn1cnc2c(cnn2-c2ccc(Cl)cc2)c1=O	none
CCCCn1c(N)c(N(CC(C)C)C(=O)CCS(=O)(=O)c2ccc(C)cc2)c(=O)[nH]c1=O	none
Oc1ccc(-c2n[nH]c(C(F)(F)F)c2-c2ccccc2)c(O)c1	CHO-K1 Ca antag 28, CHRM1 antagonist 42
Cc1ccnc(NC(=O)c2ccc(S(=O)(=O)NCc3ccco3)cc2)c1	none
COc1ccc(C(=O)Nc2oc(-c3ccccc3)c(-c3ccccc3)c2C#N)cc1	none
N#Cc1c(NC(=O)c2ccc(-c3ccccc3[N+](=O)[O-])o2)sc2c1CCCC2	CHO-K1 Ca antag 28
CC1(c2ccc(OC(F)F)cc2)NC(=O)N(CC(=O)Nc2ccc(S(N)(=O)=O)cc2)C1=O (configuration not stated)	none
NC(=O)c1cc(S(=O)(=O)N2CCN(c3cccc(Cl)c3)CC2)cs1	none
CCOC(=O)C1(CCOc2ccccc2)CCN(Cc2cccn2-c2ncccn2)CC1	none
CCOC(=O)C1CCCN(C(=O)Cc2ccc(OC)c(OC)c2)CC1 (configuration not stated)	CHO-K1 Ca antag 26
N=C1C(=O)OCC1c1ccccc1NC(=O)c1ccc(F)cc1 (configuration not stated)	none
COc1ccc(OCCSc2nnc3sc4ccccc4n23)cc1	none
O=C(Nc1ccn(CCCN2CCN(Cc3ccc(F)cc3)CC2)c(=O)n1)OCc1ccccc1	CHRM1 antagonist 39
COc1ccc(NC2=CC(c3cccc(OC)c3)N(c3ccc(OC)cc3)C2=O)cc1 (configuration not stated)	CHO-K1 Ca antag 36.7, CHRM1 antagonist 46.9
COCC(=O)Nc1ccc2c(c1)[C@@H]1C[C@H](CC(=O)OC)O[C@@H](CO)[C@@H]1O2	CHO-K1 Ca antag 24
COc1ccc(N2C(=O)[C@@H]3[C@H](C2=O)[C@H]2c4ccccc4C=CN2[C@@H]3C(=O)Nc2ccccc2)cc1	M1 ag 50
CC(C)C1N=C2c3ccccc3N=C(SCc3cc(=O)n4cc(Cl)ccc4n3)N2C1=O (configuration not stated)	none
Cc1ccc2nc(-c3ccccc3C)oc(=O)c2c1	none
